# Screening data deposited in PubChem BioAssay by Broad Institute.
# U2OS ROS induce: inducers of reactive oxygen species in cancer cells | U2OS ROS induction, H2DCF-DA fluorescence | ROS induction (% of piperlongumine), % at 10 µM | hit rate 2% among 46,000 | AID 624156; in the data active = ROS induction above about 79%, passing the limit was not always enough; inconclusive = no clear call, values can overlap the other calls;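 note: 0% = DMSO vehicle median and 100% = reference compound median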
# NOMO-1 viab: STK33 inhibitor candidate reducing NOMO-1 cell viability; NOMO-1 AML viability, CellTiter-Glo luminescence, 72 h; inhibition, % (test concentration not listed); hit rate 7.5% among 37,000; AID 2330; in the data active = inhibition above about 80%; inconclusive = no clear call, values can overlap the other calls
# YB-1 expr inh: YB-1 expression inhibition. hit rate 0.37% among 30,000. U2OS, qRT-PCR YB-1 vs CDIP delta delta Cp, 16 h; hits give high values; zero = DMSO, each unit about twofold. delta delta Cp (YB-1 minus CDIP) (concentration not given with the values);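 active = delta delta Cp rounded down to an integer at or above 3, about 3 SD of DMSO wells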;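 note: higher means less YB-1 transcript or more CDIP transcript relative to DMSO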
# PD-1 reversal: reversal of PD-1 mediated T-cell inhibition; primary human CD4 T cells, PD-L1 beads, CellTiter-Glo 96 h; activation, % (test concentration not listed); 29,000 tested, under 10 active; call rule not given here;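 note: 0% = median vehicle wells and 100% = positive control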
# * = called active by the depositor; ? = inconclusive; nt = no result shown. Many of the other results were omitted from the sample, so hits are more common in it than they were.
SMILES,U2OS ROS induce,NOMO-1 viab,YB-1 expr inh,PD-1 reversal
COc1ccc(NC(=O)CN(C)S(=O)(=O)c2ccc(F)cc2)cc1OC,-6.7,-27.0,nt,2.3
COc1ccc(S(=O)(=O)Nc2ccc3c(c2)C(=O)N([C@@H](C)CO)C[C@@H](C)[C@@H](CN(C)Cc2ccc(Oc4ccccc4)cc2)O3)cc1,22.0,113.1*,2.37,nt
O=C1O[C@H](c2ccccc2)[C@H](c2ccccc2)N2[C@H]1[C@@H](C(=O)N1CCN(c3ncccn3)CC1)[C@]1(C(=O)Nc3ccc(C#CC4(O)CCCCCC4)cc31)[C@H]2c1ccc(OCCO)cc1,24.7,nt,-0.0329,nt
C[C@@H]1CN([C@@H](C)CO)C(=O)c2cc(NC(=O)Nc3ccc(C(F)(F)F)cc3)ccc2O[C@H]1CN(C)Cc1ccc(C(F)(F)F)cc1,17.9,116.6*,0.447,-12.2
COC(=O)c1cc(NC(=O)CSC2=NCCS2)cc(C(=O)OC)c1,nt,92.6*,nt,nt
O=C(COc1ccc(Br)cc1)Nc1cccc2ncccc12,0.2,51.0,nt,-0.7
CCCCN(C)C(=O)c1c[nH]c2ccc(S(=O)(=O)Nc3cccc(OC)c3)cc2c1=O,-11.1,nt,nt,nt
Nn1c(Cc2ccccc2)nc2sc3c(c2c1=O)CCCC3,0.2,nt,nt,nt
O=C(COc1ccc([N+](=O)[O-])cc1)Nc1ccc(-c2nc3ccccc3s2)c(Cl)c1,-1.5,5.2,nt,-0.8
COc1ccc(CCNC(=O)c2ccc3c(=O)n(CCC4=CCCCC4)c(=S)[nH]c3c2)cc1OC,95.6*,nt,nt,nt
C[C@@H]1CN([C@H](C)CO)C(=O)c2cc(NC(=O)Nc3ccc(C(F)(F)F)cc3)ccc2O[C@H]1CN(C)C(=O)Nc1ccc(F)cc1,-3.1,35.1,-0.071,-1.7
COC(=O)c1ccc2c(=O)n(-c3ccc(F)c(Cl)c3)c(SCC(=O)C(C)(C)C)nc2c1,52.8,nt,nt,nt
Cc1cc(OCc2nc3ccccc3s2)ccc1NC(=O)Nc1cccc(Cl)c1,nt,106.9*,nt,nt
CC1(C)c2ccccc2N(CCC(N)=O)C12C=Cc1c(ccc3ccccc13)O2 (configuration not stated),21.0,87.9*,0.0388,0.1
C[C@@H]1CN([C@@H](C)CO)C(=O)c2cccc(NC(=O)Nc3ccc(C(F)(F)F)cc3)c2O[C@@H]1CN(C)C(=O)Nc1ccc(C(F)(F)F)cc1,18.0,114.9*,0.648,-3.8
COc1ccc(CN2C(=O)C(O)(CC(=O)c3ccc4c(c3)CCCC4)c3ccccc32)cc1OC (configuration not stated),20.5,46.9,nt,-2.1
C[C@H](CO)N1C[C@H](C)[C@H](CN(C)Cc2ccc(C(F)(F)F)cc2)Oc2ccc(NC(=O)Nc3ccc(C(F)(F)F)cc3)cc2C1=O,5.8,39.0,0.0817,2.1
O=C(Cn1c2c(c(-c3ccccc3)cc1=O)CCCC2)N1CCCC1,-14.2,nt,nt,nt
C[C@@H]1CN([C@@H](C)CO)C(=O)c2cc(NC(=O)C3CC3)ccc2O[C@@H]1CN(C)C(=O)Nc1ccc(C(F)(F)F)cc1,80.4*,11.7,0.338,-3.0
Cc1cccc(NC(=O)CSc2nnc(-c3ccc(N)cc3)n2C)c1,nt,40.1,nt,nt
NC(=O)NCC#Cc1ccc2c(c1)[C@]1(C(=O)N2)[C@H](C(=O)N2CCCCCCC2)[C@H]2C(=O)O[C@H](c3ccccc3)[C@H](c3ccccc3)N2[C@@H]1c1ccccc1OCCO,1.4,nt,-0.462,nt
COc1ccc(S(=O)(=O)Nc2ccc3c(c2)CC(=O)N([C@@H](C)CO)C[C@H](C)[C@@H](CN(C)Cc2ccc(-c4ccccc4)cc2)O3)cc1,49.6,124.9*,0.0219,nt
C[C@H]1CN([C@@H](C)CO)C(=O)Cc2cc(NC(=O)Nc3ccc(C(F)(F)F)cc3)ccc2O[C@H]1CN(C)S(=O)(=O)c1cccs1,18.0,128.1*,-0.216,-3.5
C[C@@H]1CN([C@@H](C)CO)C(=O)CCCn2nncc2CO[C@@H]1CN(C)C(=O)Nc1ccc(N2CCCCC2)cc1,82.7*,nt,-0.143,nt
CCCc1c(-c2ccccc2)nc2sc3c(c2c1N)CCCCC3,168.6*,nt,nt,nt
SMILES,U2OS ROS induce,NOMO-1 viab,YB-1 expr inh,PD-1 reversal
Cc1cc(C(=O)Nc2cccc3c2O[C@H](CN(C)Cc2ccc(Oc4ccccc4)cc2)[C@@H](C)CN([C@@H](C)CO)C3=O)n(C)n1,123.6*,69.8,-0.246,-2.0
CCOc1ccccc1Nc1nc(N)nc(CN2CCCCC2C)n1 (configuration not stated),nt,27.5,nt,nt
Cc1ccc(C(C)C)c(OCC(=O)Nc2cccc3ncccc23)c1,nt,60.0,nt,nt
CCOC(=O)C1CCCN(Cc2nc(N)nc(Nc3ccccc3)n2)C1 (configuration not stated),-6.6,112.6*,nt,0.4
S=C1NN(c2ccccc2)C2=C(CCC2)S1,-0.6,nt,nt,nt
C[C@H](CO)N1C[C@H](C)[C@H](CN(C)Cc2ccc(C(F)(F)F)cc2)Oc2ccc(NC(=O)Nc3ccc(F)cc3)cc2C1=O,62.8,33.1,-0.249,-5.3
COc1ccc(-c2cc(C)nc(SCC(=O)c3cccc([N+](=O)[O-])c3)n2)cc1,92.2*,10.6,nt,-2.2
C[C@@H]1CN([C@@H](C)CO)C(=O)c2cc(NC(=O)C3CC3)ccc2O[C@H]1CN(C)C(=O)NC1CCCCC1,12.6,17.1,20.8*,nt
Cc1cccc(NC(=O)Cn2cnc3sc(-c4ccccc4)cc3c2=O)c1,-11.2,12.9,nt,1.5
Cc1cccc(NC(c2ccccc2C)c2ccc3ccc(C)nc3c2O)n1 (configuration not stated),32.3,120.6*,nt,-13.0
C[C@H](CO)N1C[C@H](C)[C@H](CN(C)Cc2ccc3c(c2)OCO3)Oc2ccc(NC(=O)Nc3ccc(C(F)(F)F)cc3)cc2CC1=O,12.1,124.0*,-0.0771,-2.7
O=C(N/N=C/c1cc(Br)cs1)c1ccccn1,1.2,nt,-0.0463,nt
Cc1cccc(NC(=O)C2CC(=O)n3c(nc4ccccc43)N2)c1 (configuration not stated),nt,10.2,nt,nt
C[C@H]1CN([C@@H](C)CO)C(=O)c2cc(NS(=O)(=O)c3ccc(F)cc3)ccc2O[C@@H]1CN(C)Cc1ccc(Oc2ccccc2)cc1,22.7,117.0*,-0.491,-2.3
C[C@@H]1CN([C@H](C)CO)C(=O)Cc2cc(NS(=O)(=O)c3ccccc3)ccc2O[C@H]1CN(C)C(=O)Nc1cccc2ccccc12,97.6*,1.5,0.126,-0.3
Cc1ccc(S(=O)(=O)Nc2cccc3c2O[C@@H](CN(C)Cc2ccc(Oc4ccccc4)cc2)[C@@H](C)CN([C@H](C)CO)C3=O)cc1,54.4,85.7*,0.202,-1.7
CSC1=N/C(=C\c2ccc(Cl)cc2)C(=O)N1CCc1c[nH]c2ccccc12,73.0,84.9*,-0.0939,-0.6
CC1CC(=O)c2c(ccc3c2C(=O)c2cccc(O)c2C3O)C1 (configuration not stated),6.7,117.5*,0.0553,-7.1
